Results: the supplement of paper PMC11732987, “Enantioselective OTUD7B fragment discovery through chemoproteomics screening and high-throughput optimisation” (Communications Chemistry, 2025)

Experiments:
Assay in all cases: log2 ratio of Biotin-Ahx-Ub-VS probe labelling (compound/DMSO); higher = less target engagement, active = hit call of the paper (q ≤ 0.05, log2 ratio ≤ -1)
Conditions in all cases: treatment time: 3 h
[1] = compound: CCC1N(CCc2sccc12)C(=O)CCl
Method in brief: (§1)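 Compound at 50 or 200 µM, or DMSO, was applied for 3 h in triplicate to HEK293T lysate (495 µg per sample, Tris/CHAPS/IGEPAL buffer with protease inhibitors), after which Biotin-Ahx-Ub-VS was added at 0.5 µM final for 1 h. The labelled DUBs were pulled down with NeutrAvidin, digested with LysC and trypsin, and run by diaPASEF LC-MS/MS. Ratios are averaged base-two logs of compound over DMSO from median-normalised label-free quantities by unpaired t-test, counting only proteins with at least 2 unique peptides.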

[2] = compound: CN1c2ccccc2C(CS1(=O)=O)NC(=O)CCl
Method in brief: as §1

[3] = compound: Cl.ClCC(=O)N1CCc2ncncc2C1
Method in brief: as §1

[4] = compound: Cl.Cn1ncc2C(CCCc12)NC(=O)CCl
Method in brief: as §1

[5] = compound: ClCC(=O)NC1CCOc2ccccc12
Method in brief: as §1

[6] = compound: ClCC(=O)NC1CCCc2ccccc12
Method in brief: (§2)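 These values are averaged ratios of compound to vehicle, tested by unpaired t-test. HEK293T lysate (495 µg per sample) was preincubated in triplicate with compound across a concentration series or vehicle for 3 h and then with Biotin-Ahx-Ub-VS at 0.5 µM final for 1 h. Deubiquitinases carrying the probe were NeutrAvidin-enriched, digested with LysC and trypsin, and measured by diaPASEF LC-MS/MS. Ratios are expressed as log2 from global-median-normalised Spectronaut label-free quantities, and only proteins with two or more unique peptides were included.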

[7] = compound: ClCC(=O)N[C@@H]1CCCc2ccccc12
Method in brief: as §2

[8] = compound: ClCC(=O)N[C@H]1CCCc2ccccc12
Method in brief: as §2

[9] = compound: CCC1N(CCc2cc(OC)c(Cl)cc12)C(=O)CCl
Method in brief: as §1

[10] = compound: CCCC1N(CCc2cc(OC)c(OC)cc12)C(=O)CCl
Method in brief: as §1

[11] = compound: CN(Cc1cccc(Br)c1)C(=O)CCl
Method in brief: as §1

[12] = compound: CN(Cc1ccccc1)C(=O)CCl
Method in brief: as §1

[13] = compound: COc1ccc(CN(C)C(=O)CCl)cc1
Method in brief: as §1

[14] = compound: COc1cccc(CN(CCCc2ccccc2)C(=O)CCl)c1
Method in brief: as §1

[15] = compound: ClCC(=O)N1CCc2cc(Cl)c(Cl)cc2C1
Method in brief: as §1

[16] = compound: ClCC(=O)N1CCc2nc(ncc2C1)-c1ccccc1
Method in brief: as §1

[17] = compound: ClCC(=O)N1CCc2nocc2C1
Method in brief: as §1

[18] = compound: ClCC(=O)N1CCc2scc(Br)c2C1
Method in brief: as §1

[19] = compound: ClCC(=O)NC(C1CCCC1)c1cccs1
Method in brief: as §1

Measured: log2 ratio of Biotin-Ahx-Ub-VS probe labelling

USP8 (UniProt P40818)
UniProt P40818, sequence (P40818 whole entry): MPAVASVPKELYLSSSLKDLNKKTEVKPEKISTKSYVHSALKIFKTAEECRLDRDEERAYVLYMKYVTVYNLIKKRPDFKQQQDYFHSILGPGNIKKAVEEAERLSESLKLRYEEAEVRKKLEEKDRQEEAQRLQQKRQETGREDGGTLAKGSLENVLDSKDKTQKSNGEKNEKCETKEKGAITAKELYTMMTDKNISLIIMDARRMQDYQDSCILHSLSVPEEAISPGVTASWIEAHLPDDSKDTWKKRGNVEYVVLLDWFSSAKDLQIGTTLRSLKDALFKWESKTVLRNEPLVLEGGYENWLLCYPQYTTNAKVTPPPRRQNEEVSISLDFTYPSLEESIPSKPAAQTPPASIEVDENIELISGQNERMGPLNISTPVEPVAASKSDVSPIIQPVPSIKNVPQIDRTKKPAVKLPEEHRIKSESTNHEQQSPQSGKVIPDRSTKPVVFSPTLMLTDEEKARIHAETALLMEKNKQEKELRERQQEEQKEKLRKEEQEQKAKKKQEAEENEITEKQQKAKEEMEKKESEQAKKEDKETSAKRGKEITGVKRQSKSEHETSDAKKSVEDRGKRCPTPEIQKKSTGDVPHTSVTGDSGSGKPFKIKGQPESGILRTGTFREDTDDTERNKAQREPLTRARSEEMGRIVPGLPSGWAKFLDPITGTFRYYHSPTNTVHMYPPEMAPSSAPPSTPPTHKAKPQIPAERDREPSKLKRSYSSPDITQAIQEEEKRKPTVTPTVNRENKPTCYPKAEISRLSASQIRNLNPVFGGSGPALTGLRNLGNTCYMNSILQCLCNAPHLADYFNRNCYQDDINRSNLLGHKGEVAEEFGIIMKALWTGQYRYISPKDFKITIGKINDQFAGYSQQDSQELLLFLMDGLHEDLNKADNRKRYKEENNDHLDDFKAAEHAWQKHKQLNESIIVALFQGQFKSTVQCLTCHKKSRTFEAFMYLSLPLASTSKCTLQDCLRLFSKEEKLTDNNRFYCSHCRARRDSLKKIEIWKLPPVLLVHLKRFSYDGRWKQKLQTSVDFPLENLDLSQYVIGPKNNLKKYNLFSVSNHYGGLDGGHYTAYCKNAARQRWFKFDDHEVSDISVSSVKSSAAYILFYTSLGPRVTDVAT
inactive: [1]; compound concentration: 50uM -0.18 | [1]; compound concentration: 200uM -0.116 | [2]; compound concentration: 50uM -0.21 | [2]; compound concentration: 200uM -0.21 | [3]; compound concentration: 50uM -0.0841 | [3]; compound concentration: 200uM -0.378 | [4]; compound concentration: 50uM -0.0611 | [4]; compound concentration: 200uM 0.0851 | [5]; compound concentration: 50uM -0.212 | [5]; compound concentration: 200uM -0.0542 | [6]; compound concentration: 0.78uM -0.0473 | [6]; compound concentration: 1.56uM 0.0438 | [6]; compound concentration: 3.13uM -0.127 | [6]; compound concentration: 6.25uM -0.0217 | [6]; compound concentration: 12.5uM -0.0947 | [6]; compound concentration: 25uM -0.0983 | [6]; compound concentration: 50uM -0.0766 | [6]; compound concentration: 100uM -0.0121 | [6]; compound concentration: 200uM -0.102 | [7]; compound concentration: 0.78uM -0.0947 | [7]; compound concentration: 1.56uM -0.0445 | [7]; compound concentration: 3.13uM -0.000329 | [7]; compound concentration: 6.25uM -0.0324 | [7]; compound concentration: 12.5uM -0.0744 | [7]; compound concentration: 25uM -0.057 | [7]; compound concentration: 50uM -0.0549 | [7]; compound concentration: 100uM -0.0496 | [7]; compound concentration: 200uM -0.123 | [8]; compound concentration: 0.78uM -0.131 | [8]; compound concentration: 1.56uM -0.0656 | [8]; compound concentration: 3.13uM -0.0464 | [8]; compound concentration: 6.25uM 0.0547 | [8]; compound concentration: 12.5uM 0.00701 | [8]; compound concentration: 25uM -0.0406 | [8]; compound concentration: 50uM 0.000255 | [8]; compound concentration: 100uM -0.0245 | [8]; compound concentration: 200uM -0.143 | [9]; compound concentration: 50uM -0.0467 | [9]; compound concentration: 200uM -0.231 | [10]; compound concentration: 50uM -0.414 | [10]; compound concentration: 200uM -0.636 | [11]; compound concentration: 50uM -0.123 | [11]; compound concentration: 200uM -0.132 | [12]; compound concentration: 50uM -0.346 | [12]; compound concentration: 200uM -0.338 | [13]; compound concentration: 50uM -0.306 | [13]; compound concentration: 200uM -0.187 | [14]; compound concentration: 50uM -0.167 | [14]; compound concentration: 200uM -0.253 | [15]; compound concentration: 50uM 0.0209 | [15]; compound concentration: 200uM -0.351 | [16]; compound concentration: 50uM -0.00835 | [16]; compound concentration: 200uM -0.371 | [17]; compound concentration: 50uM -0.247 | [17]; compound concentration: 200uM -0.347 | [18]; compound concentration: 50uM -0.126 | [18]; compound concentration: 200uM -0.311 | [19]; compound concentration: 50uM -0.0892 | [19]; compound concentration: 200uM -0.0187
